Each molecule was assayed against Albumin (Bos taurus) (UniProt P02769) (assay: bovine serum albumin binders on microarray, profiling panel, artefact control for SMM control protein annotation, biochemical, small-molecule microarray, Alexa647 label, 635/667 nm fluorescence (AID 1118;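 also: score merges 667 nm emission intensity and signal-to-noise per printed compound spot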)). Settings: BSA-A647 binding, fluorescence 635 nm, higher = more signal.
Albumin (Bos taurus), sequence (P02769 whole entry, looked up): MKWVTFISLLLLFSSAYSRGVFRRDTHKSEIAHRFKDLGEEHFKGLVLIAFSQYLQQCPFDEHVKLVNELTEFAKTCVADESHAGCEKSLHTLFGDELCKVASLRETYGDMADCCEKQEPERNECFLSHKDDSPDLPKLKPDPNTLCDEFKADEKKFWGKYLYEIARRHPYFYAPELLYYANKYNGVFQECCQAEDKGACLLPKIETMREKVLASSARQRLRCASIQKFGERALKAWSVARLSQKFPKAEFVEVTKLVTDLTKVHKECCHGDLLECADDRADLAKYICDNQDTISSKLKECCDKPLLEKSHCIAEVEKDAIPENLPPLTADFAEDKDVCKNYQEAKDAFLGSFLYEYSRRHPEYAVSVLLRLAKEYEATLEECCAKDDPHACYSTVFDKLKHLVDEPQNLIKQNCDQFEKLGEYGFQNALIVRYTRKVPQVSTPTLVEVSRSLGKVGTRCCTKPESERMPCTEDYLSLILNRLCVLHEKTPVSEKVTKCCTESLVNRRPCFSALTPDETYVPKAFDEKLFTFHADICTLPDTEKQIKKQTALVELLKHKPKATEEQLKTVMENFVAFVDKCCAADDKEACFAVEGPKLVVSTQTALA

SMILES | composite z-score
O=C1O[C@@H](c2ccccc2)[C@@H](c2ccccc2)N2[C@@H](c3ccc(OCCO)cc3)[C@]3(C(=O)Nc4ccc(C#CC5=CCCCC5)cc43)[C@@H](C(=O)N3CCCCCCC3)[C@H]12 | 0.425
CN1C(=O)C2C=CC(C(O)c3ccccc3)N(N3CCCCC3)C2C1=O (stereo unspecified) | 0.988
C[C@H]1C2[C@H](Cc3ccccc3)NC(=O)[C@]23C(=O)NCC(=O)N2CCC[C@H]2C(=O)NC/C=C/CCC/C=C/C3[C@@H]2O[C@]12C (stereo partly specified) | -0.677
NC(=O)NCC#Cc1ccc2c(c1)[C@]1(C(=O)N2)[C@H](C(=O)O)[C@H]2C(=O)O[C@H](c3ccccc3)[C@H](c3ccccc3)N2[C@@H]1c1ccc(O)cc1 | 0.424
O=C(O)C1N=C(c2ccc(OCCCO)cc2)N(c2ccccc2)O1 (stereo unspecified) | 0.811
CN(C)CCCCCCNC(=O)[C@@H]1C[C@@H]2C(=O)N[C@@H](CCCC[N+](C)(C)C)C(=O)N2[C@@H]1c1ccc(O)cc1 | -0.793
O=C1OCC=C[C@H]2OC34C=CCN(CCN5CCOCC5)C(=O)[C@H]3N(CCO)C(=O)[C@@H]4[C@@H]12 (stereo partly specified) | -0.263
CS(=O)(=O)CCOC(=O)C1=CC(CCCO)=CC(C2CC2)N(Cc2cc3c(cc2Br)OCO3)C=C1C(=O)OCCS(C)(=O)=O (stereo unspecified) | 0.741
CCCC=C(CCC)[C@@H](NS(=O)(=O)c1ccc(Cl)cc1)c1ccc(C(=O)OC)cc1 | 0.196
[N-]=[N+]=Nc1ccccc1C[C@@]1(C(=O)N2CCCCC2)N=C(c2ccc(OCCCO)cc2)O[C@@H]1c1ccccc1N=[N+]=[N-] | 0.998
O=C1O[C@H](c2ccccc2)[C@H](c2ccccc2)N2[C@H]1[C@@H](C(=O)NC[C@H](O)c1ccccc1)[C@]1(C(=O)Nc3ccc(C#CC4=CCCCC4)cc31)[C@H]2c1ccccc1OCCO | 0.395
C=CCC(OC(C)=O)[C@@H]1[C@@H](N(Cc2cc3ccccc3o2)C(=O)Cc2ccc(OC)cc2)c2cc(OCCCO)ccc2N1C(=O)c1ccc2ccccc2c1 (stereo partly specified) | 0.234
O=C1[C@H]2C=C(I)[C@H](C[C@@H]2OCCCCO)[C@@]12CO2 | -1.17
[N-]=[N+]=Nc1ccccc1C[C@]1(C(=O)NCC(O)CO)N=C(c2ccc(OCCCO)cc2)O[C@H]1c1ccccc1 (stereo partly specified) | 0.927
O=C1O[C@H](c2ccccc2)[C@H](c2ccccc2)N2[C@H]1[C@@H](C(=O)NC[C@H](O)c1ccccc1)[C@]1(C(=O)Nc3ccccc31)[C@H]2c1ccc(O)cc1 | 0.626
CCN(CC)c1ccc(N2CC=CC34O[C@@H]5C=CCOC(=O)[C@@H]5[C@H]3C(=O)N(CCCCCCO)[C@@H]4C2=O)cc1 (stereo partly specified) | 0.99
CC1CC/C=C\[C@H]2OC34C=CCN(c5ccc6ccccc6c5)C(=O)[C@H]3N(CCO)C(=O)[C@@H]4C2C(=O)O1 (stereo partly specified) | 0.653
CC=CC(O)C1C=CC2C(=O)N(C)C(=O)C2N1N(c1ccccc1)c1ccccc1 (stereo unspecified) | 0.803

SMILES | composite z-score
CCOC(=O)C1=CCC(c2ccc(F)cc2)N(S(=O)(=O)c2ccc(C)cc2)C1 (stereo unspecified) | 0.569
O=C1C2C=CC(C(O)C=Cc3ccc([N+](=O)[O-])cc3)N(Nc3ccccc3F)C2C(=O)N1c1ccccc1 (stereo unspecified) | 0.868
C=CCN1Cc2ccccc2[C@@H]2OC(c3ccc(OCCCO)cc3)=N[C@]2(CCS(=O)(=O)c2ccccc2)C1=O | -0.292
O=C(CS)NCCCCCNC(=O)[C@H]1C[C@H]2C(=O)NCC(=O)N2[C@H]1c1ccc(O)cc1 | -0.366
[N-]=[N+]=NCc1ccccc1[C@@H]1OC(c2ccc(OCCCO)cc2)=N[C@]1(CCS(=O)(=O)c1ccccc1)C(N)=O | 0.0943
C=CCN1C(=O)[C@]2(Cc3ccccc3)N=C(c3ccc(OCCCO)cc3)O[C@@H]2c2ccccc21 | -0.591
O=C1OCCC/C=C\[C@H]2OC34C=CCN(c5ccc6ccccc6c5)C(=O)[C@H]3N(CCCCCO)C(=O)[C@@H]4C12 (stereo partly specified) | -0.152
CCOc1cc(C(O)C2C=CC3C(=O)N(c4ccccc4)C(=O)C3N2Nc2ccc(C(C)C)cc2)ccc1O (stereo unspecified) | 0.925
[N-]=[N+]=Nc1ccccc1C[C@]1(C(=O)N2CCCCC2)COC(c2ccc(OCCCO)cc2)=N1 | 0.715
C=C(C(=O)CC[C@H](OC(C)=O)c1ccccc1OCCO)C(C)C | 0.0421
Cc1ccc(S[C@]2(C(=O)O)CC(=O)N(C(C)C)[C@@H]2c2ccc(CO)cc2)cc1 | 0.07
CN(C)C(=O)[C@]1(Cc2ccccc2)N=C(c2ccc(OCCCO)cc2)O[C@@H]1c1ccccc1N=[N+]=[N-] | 0.784
CCCCCN1CC=CC23O[C@@H]4C=CCOC(=O)[C@@H]4[C@H]2C(=O)N(C(C)CO)[C@@H]3C1=O (stereo partly specified) | 0.755
CO[C@H]1O[C@H](CO)[C@@H](OC(=O)Nc2cccc(F)c2)[C@H](OC(=O)Nc2ccccc2)[C@H]1OC(=O)Nc1ccccc1 | -0.225
NC(=O)[C@@H]1[C@H]2C(=O)O[C@H](c3ccccc3)[C@H](c3ccccc3)N2[C@H](c2ccc(O)cc2)[C@@]12C(=O)Nc1ccc(C#CC3=CCCCC3)cc12 | 0.299
C=CC1c2cc(O)c(OC)cc2CCN1Cc1cccc(OC(F)(F)F)c1 (stereo unspecified) | 0.971
CC(C)[Si](C#CCCCC#N)(O[C@H](c1ccccc1)c1cn(Cc2cccc(Cl)c2)nn1)C(C)C | 0.588
COC(=O)c1c2oc(c1C(=O)OC)C(=O)NC1(CCCCC1)c1cn(nn1)C[C@H](Cc1ccccc1)NC(=O)N[C@H](CO)CC2 | 0.692
